Rows were chosen to be rich in hits. Some 1.6% of all compounds tested hit in one or more screens of this group.
NALP1 inh – NALP1 inhibition; inhibition, % at 10 µM; AID 2071; S. cerevisiae NALP1/ASC/caspase-1 growth, X-gal OD620, 72 h; actives 0.61% (n = 280,000); in the data active means inhibition mostly above about 24%, no sharp cut-off; inactive means mostly below about 32%
V-ATPase pHluor – yeast V-ATPase proton transport regulation by pHLuorin; S. cerevisiae, pHLuorin cytosolic pH fluorescence; actives 0.37% (n = 350,000); response, % at 10 µM; in the data active means response mostly above about 7.3%, no sharp cut-off; inactive means mostly below about 5.4%; further: actives read high
CR mimetic SO – caloric restriction mimetics inhibiting age-related superoxide in yeast; S. cerevisiae aged cells, superoxide DHE fluorescence; hits give low values; superoxide response (% of plate mean), % at 10 µM; actives 0.18% (n = 330,000);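 active means superoxide response under a set limit, about three screen SD below normal, cut at about 65% in these data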;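 further: yeast aged for seven days with compound at 30 °C before DHE staining; 100% = average MFI of all compound-treated wells on the plate with controls excluded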
NALP3 yeast inh – blocks the NALP3 inflammasome reconstituted in yeast | Yeast reconstituted NLRP3/ASC/caspase-1, beta-gal luminescence, 24 h | inhibition, % at 10 µM | actives 0.39% (n = 330,000) | AID 2825;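 active means inhibition of 50% or more; inactive means inhibition below 50%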;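 further: plate controls were induced DMSO wells for no effect and uninduced yeast grown without galactose for full effect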
Rce1 inh – inhibitors of yeast Ras-converting enzyme | yeast membranes, quenched prenylated peptide cleavage fluorescence | calls only | actives 0.27% (n = 290,000);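 active means fall in fluorescence gain of 50% or more versus controls, with final raw signal at or below 3038400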;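 further: plate controls were neutral control wells for no effect and wells lacking membranes for full effect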
Target sequence (Q03530 whole entry, looked up): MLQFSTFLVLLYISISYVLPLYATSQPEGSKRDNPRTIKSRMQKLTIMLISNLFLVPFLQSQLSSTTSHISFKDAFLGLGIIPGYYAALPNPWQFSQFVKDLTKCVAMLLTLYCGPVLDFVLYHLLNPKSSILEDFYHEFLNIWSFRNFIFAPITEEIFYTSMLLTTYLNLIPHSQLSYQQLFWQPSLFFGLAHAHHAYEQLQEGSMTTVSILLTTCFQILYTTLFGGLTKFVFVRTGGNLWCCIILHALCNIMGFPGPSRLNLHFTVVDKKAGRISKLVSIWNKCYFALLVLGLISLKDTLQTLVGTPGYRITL
PERK inhibitor – blocks human PERK kinase | actives 0.17% (n = 220,000) | Q9NZJ5 | CHO PERK-DD fusion, SEAP luminescence translation reporter | AID 1416 | inhibition, % at 5.6 µM;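 active means inhibition above the mean inhibition of all tested compounds plus 3 SD, set separately per screening campaign, cut at about 2.9% in these data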;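 further: PERK kinase domain activated by AP20187 dimerizer at 100 nM; 0% = DMSO with dimerizer and 100% = rapamycin at 8.4 µM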
The depositor's hits bear a star; i = inactive; x = not tested or not shown; + = active, no number.

SMILES | NALP1 inh | V-ATPase pHluor | CR mimetic SO | NALP3 yeast inh | Rce1 inh | PERK inhibitor
N=c1c2c3c(sc2ncn1Cc1ccco1)CCCCC3 | 16 | -4 | 103 | 21 | i | 0
CCN(CC)c1ccc(/C=C2/SC(=O)N(C(C)C)C2=O)o1 | 58* | 2 | x | x | i | -1
Cc1cc(C)cc(NC(=O)c2cnn(-c3ccccc3)c2C2CCNCC2)c1 | 23* | -1 | 95 | 18 | i | 1
COc1cc(-c2nc3ccccn3c2/N=C/c2cccc(OC)c2O)ccc1O | 10 | -1 | 87 | 21 | + | 0
COc1ccccc1NC(=O)c1ccc(Br)o1 | 28* | -6 | 121 | 6 | i | 1
OC(COc1ccc(F)cc1Cl)CN1CCC(Cc2ccccc2)CC1 (stereo unspecified) | 42* | 6 | 110 | 47 | i | x
Nc1ccc(C(=O)c2cccs2)cc1 | 48* | 0 | 96 | 29 | i | 1
Cc1cccc(OCC(=O)Nc2ccccc2N2CCCCC2)c1C | x | 8.8* | 85 | 12 | i | x
CCc1nnc(NC(=O)CSc2nnc(CNc3ccc(F)cc3)n2C2CCCCC2)s1 | 32* | 4 | 88 | 12 | i | 0
Cc1ccc2nc(-c3ccccc3)cn2c1 | 22 | x | 86 | 48 | + | -1
Cc1ccc(NC(=S)NCCSc2ccc(Cl)cc2)cc1 | 6 | -4 | 98 | 33 | i | 0
CC1NC(=O)c2cccnc2-n2c1nc1cc(F)ccc1c2=O (stereo unspecified) | x | 0 | x | x | x | x
Cc1cccc(NC(=O)c2cnn(-c3ccc(F)cc3)c2C2CCNCC2)c1C | 0 | 2 | 96 | -6 | i | 1
CCSc1ncc(Cl)c(C(=O)Nc2ccc(S(=O)(=O)Nc3ncccn3)cc2)n1 | 35 | -4 | 86 | 12 | i | x
CCCCN1CC(COCc2ccccc2)Oc2cccc(OCc3ccc(OC)cc3)c2S1(=O)=O (stereo unspecified) | x | -2 | x | x | x | x
CCOC(=O)C1CCCCN1Cc1ccc(F)cc1 (stereo unspecified) | 43* | -1 | 81 | 3 | i | 0
O=C(C[C@H]1C(=O)N(c2ccccc2)C[C@@H]1Cc1ccccc1)Nc1ccccc1 | x | 1 | x | x | x | x
C[C@@H]1CN([C@@H](C)CO)C(=O)CCCn2cc(nn2)CO[C@H]1CN(C)S(=O)(=O)c1ccc(C#N)cc1 | x | 1 | x | x | x | x
COc1ccc(NC(=O)Cn2cnc3c(cnn3C(C)(C)C)c2=O)cc1OC | 31* | 0 | 87 | -7 | i | 1
Cc1ccc(S(=O)(=O)N2C[C@H]3[C@H]4C(=O)N(c5ccccc5)C(=O)[C@H]4C[C@H](OC(=O)NCc4ccccc4F)[C@@]3(O)C2)cc1 | x | 1 | x | x | x | x
COc1ccc(-c2nc(CN3CCC(C(=O)NC4CCCc5ccccc54)CC3)c(C)o2)cc1OC (stereo unspecified) | x | 13* | x | x | x | x
Cc1ccc2nc(N(CCCN(C)C)C(=O)CCc3ccccc3)sc2c1 | 48* | 4 | 147 | x | i | -1
CCOc1ccc(NC(=S)Nc2cccc3ccccc23)cc1 | 40* | -1 | 89 | 20 | i | x
O=C1C=CC(=O)N1c1ccc(OC(F)F)cc1 | 112* | 0 | 70 | x | x | 0
O=C(NCc1ccco1)c1ccc2c(c1)N(Cc1ccc(Cl)cc1)CCS2 | x | 14* | 97 | 5 | i | 1
SMILES | NALP1 inh | V-ATPase pHluor | CR mimetic SO | NALP3 yeast inh | Rce1 inh | PERK inhibitor
CCOC(=O)CCCCCC(=O)Nc1ccc2c(c1)C(=O)N([C@H](C)CO)C[C@H](C)[C@H](CN(C)C(=O)C1CCCCC1)OCCCC[C@@H](C)O2 | x | -1 | x | x | x | x
COc1ccc(-c2cn3ccccc3n2)cc1[N+](=O)[O-] | 30 | 6 | 96 | 5 | + | 0
COC(=O)Cc1c(C)c2ccc(OC(=O)c3ccccc3)cc2oc1=O | 12 | 20* | 107 | -14 | i | 0
O=c1[nH]cc(O)c(=O)[nH]1 | 9 | 0 | 94 | 13 | i | -1
c1ccc(N=NC2=NN(c3ccccc3)CS2)cc1 | x | -2 | x | x | x | x
COCCn1c(=S)[nH]c2cc(C(=O)NC3CCCC(C)C3C)ccc2c1=O (stereo unspecified) | x | 6 | x | x | x | x
c1ccc(N2CCN(c3ncccn3)CC2)cc1 | 26* | -6 | 91 | 46 | i | 1
Cc1ccc(-n2nc(C(=O)NN)c(C)c(C#N)c2=O)cc1Cl | 6 | 0 | 90 | 9 | i | x
CSc1nc2nc(-c3ccccc3)cc(C(F)(F)F)n2n1 | 27* | 1 | 108 | 14 | x | 0
CCN(CC)CCN(C(=O)c1ccc2ccccc2c1)c1nc2ccc(F)cc2s1 | 15 | -4 | 94 | -2 | + | x
CC(C)CNC(=O)COc1cccc(C(=O)NCc2ccccc2)c1 | 35 | 11 | 83 | 28 | + | -1
COc1cc(OC)cc(-c2ncc3ccccn23)c1 | 8 | 0 | 91 | 13 | + | 1
Cc1cccc(C)c1NC(=O)C1CCCN(CCCc2ccccc2)C1 (stereo unspecified) | 42* | 1 | x | x | x | 0
O=C1CCCc2nc3c(cc21)C(O)Oc1c-3ccc2ccccc12 (stereo unspecified) | -5 | -2 | 120 | 16 | i | 1
OCC[C@@H]1C[C@H](O)[C@@H](O)[C@@]2(OCc3cc(C(F)(F)F)ccc32)O1 | x | 4 | x | x | x | x
CC(C)c1ccc(/C=C/C(=O)Nc2ccc(CN3CCOCC3)cc2)cc1 | 40* | 2 | 99 | 25 | i | 0
CCN(CC)CCn1c(NCc2ccccn2)nc2ccccc21 | 42* | 0 | 101 | 5 | i | -1
CCN1CCN(c2nc3c(c(=O)[nH]c(=O)n3C)n2Cc2cccc(C)c2)CC1 | x | 0 | x | x | x | x
Cc1noc(C)c1NC(=O)N(C)C[C@H]1OCc2cnnn2CCCC(=O)N([C@@H](C)CO)C[C@H]1C | x | 3 | x | x | x | x
CN(C)CC(C)(C)CNC(=S)NCc1ccc2c(c1)OCO2 | 22 | 2 | 103 | 10 | + | 0
CCC1Nc2ncnc(N3CCCCC3)c2N(Cc2ccc(Cl)cc2)C1=O (stereo unspecified) | x | 0 | 108 | 16 | x | x
Cc1ccc(NC(=O)C2CCCN2C(=O)NC2CCCCC2)cc1 (stereo unspecified) | 25* | 4 | 106 | 21 | i | 0
NC(=O)N1N=C2/C(=C/c3ccccc3)CCCC2C1c1ccccc1 (stereo unspecified) | 23 | 1 | 113 | 26 | + | x
O=C(NCCO)/C(=C\c1cccc([N+](=O)[O-])c1)NC(=O)c1cccs1 | x | 1 | x | x | x | x
O=C(Cc1ccc(Cl)cc1)NCC(=O)N1CCC2(CC1)NCCc1[nH]cnc12 | x | -2 | x | x | x | x
COc1ccc(C(CCNCc2ccccc2)c2ccc(F)cc2)cc1 (stereo unspecified) | 31 | -1 | 95 | 30 | i | 0
CC(Cc1cccs1)NC(=O)c1cccs1 (stereo unspecified) | -3 | 5 | 91 | 18 | i | 0
O=c1[nH]c(CSc2nc3ccccc3s2)nc2ccccc12 | x | 0 | 99 | 9 | i | 0
O=C(C1CCC(=O)N(C2CC2)C1)N1CCN(c2ccccc2Cl)CC1 (stereo unspecified) | 11 | -3 | 97 | 12 | + | x
C[C@H]1CN([C@@H](C)CO)C(=O)CCCn2nncc2CO[C@H]1CN(C)S(=O)(=O)c1ccc(F)cc1 | x | 1 | x | x | x | x

Compound activity from PubChem BioAssay.
